Screening results from PubChem BioAssay.
Sampled rows, rich in hits. Any-hit rate of the full collection: about 11%.
HCV inh: HCV inhibition; Huh7.5.1 HCVcc-Cre infection, luciferase reporter, 44 h; Potency, µM (top dose mostly 41.8 µM), inactives show at the top dose activity change, negative = inhibition, most hits filed as inhibitors; actives 3.4% (n = 340,000); AID 651820; also: % is scaled to controls: 0 for no effect and ±100 for the full control effect
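Compounds are dispensed onto cells plated 4 h earlier at 1,000 per well, with HCVcc-Cre virus (about 0.5 moi) added next. Following 44 h of culture, luminescent signal is measured for 15 sec after 15 min with substrate at room temperature.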
VACV Venus inh: inhibitors of vaccinia virus (Venus reporter); Vaccinia virus Venus reporter expression, fluorescence; Potency, µM (doses to about 36.5 µM), without a hit: at the top dose activity change, negative = inhibition, hits mostly inhibitors; actives 0.46% (n = 330,000); AID 720580; calls by dose curve; tested in A549 cells; also: % is scaled to controls: 0 for no effect and ±100 for the full control effect; nearly all actives have a fitted effect of over 30% in size
Vaccinia mCherry: inhibitors of vaccinia virus infection (mCherry reporter signal); Potency, µM (doses to about 36.5 µM), for inactives: top-dose activity change, negative = inhibition, actives largely listed as inhibitors; actives 0.63% (n = 310,000); Vaccinia virus mCherry reporter infection, fluorescence; calls by dose curve; tested in A549 cells; also: % is scaled to controls: 0 for no effect and ±100 for the full control effect; nearly all actives have a fitted effect of over 35% in size
Pf growth 96h: inhibits malaria parasite growth, 96 h. P. falciparum luciferase reporter growth, 96 h. Potency, µM (top dose mostly 28.7 µM), inactives show top-dose activity change, negative = inhibition, most hits filed as inhibitors. actives 6.9% (n = 320,000). AID 504834; also: % is scaled to controls: 0 for no effect and ±100 for the full control effect
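Compounds incubated with erythrocytes infected by luciferase-expressing P. falciparum (2% hematocrit, 0.05% parasitemia final) for 96 hours, 37 C in 5% CO2. Growth inhibition scored as decreased luciferase luminescence.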
NS1 inh: blocks influenza NS1 protein function; AID 2326; actives 0.4% (n = 270,000); Potency, µM (highest dose often 46.1 µM), without a hit: top-dose activity, positive = more growth; calls by dose curve; also: actives are rising curves; nearly all actives have a fitted effect of over 50% in size
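OD600 was taken as the measure of yeast growth restored by compound in an NS1-expressing S. cerevisiae strain. Cells had been washed out of glucose medium and diluted 1:100 into galactose -URA medium, pH 6.0.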
Pf growth 48h: inhibits P. falciparum growth in the first generation, 48 h; P. falciparum luciferase growth in erythrocytes, 48 h; Potency, µM (top dose mostly 28.7 µM), for the others: at the highest dose activity change, negative = inhibition, most hits filed as inhibitors; actives 5.9% (n = 310,000); AID 504832; also: % is scaled to controls: 0 for no effect and ±100 for the full control effect
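Growth was read as firefly luciferase luminescence after a 48 h, 37 C, 5% CO2 exposure of compounds to reporter-bearing P. falciparum cultures (0.1% parasitemia, 2% hematocrit final) in Albumax-supplemented RPMI 1640.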
Active calls of the source: *; i = inactive; u = inconclusive; x = no result given. Unless noted, calls follow the shape of the dose curve; as a rule, active = well fitted inhibition curve with a large enough effect; inconclusive = small, poorly fitted or top-dose-only effect, or another doubt; inactive = no such curve, though single readings can be large or run the other way. Potency is read from the fitted curve at half-maximal effect.

SMILES	HCV inh	VACV Venus inh	Vaccinia mCherry	Pf growth 96h	NS1 inh	Pf growth 48h
COC(=O)c1cc2oc3ccccc3c2n1Cc1ccc(C)cc1	x	-1.5%	-7.6%	x	x	x
N/C(=N\OC(=O)COc1ccc(Cl)cc1Br)c1ccncc1	-16.6%	4.5%	-0.2%	108.3%	-0.1%	i
Cc1cc(NC(=O)CCCC(=O)Nc2ccc(F)cc2)no1	15.0%	-3.9%	-14.7%	8.28µM*	-1.7%	10.9%
CN(C)S(=O)(=O)c1cccc(NC(=S)N/N=C/c2ccc(O)c(O)c2O)c1	-22.8%	8.1%	u	10.4%	17.6%	4.2%
O=C(NCCc1ccccn1)C1CC(=O)N(Cc2ccccc2Cl)C1 (stereo not given)	-3.4%	x	x	7.3%	1.3%	x
O=C(CCCCCN1C(=O)c2ccccc2C1=O)NCc1ccco1	3.7%	-15.9%	x	1.04µM*	-8.2%	x
Cn1cc(C(=O)c2cccc(Cl)c2)cc1/C=N\O	-1.7%	-14.7%	i	28.2%	x	76.6%
O=C(NCc1ccco1)c1ccc(Br)s1	-8.7%	-15.2%	i	x	-16.4%	-7.1%
O=C(CN(C(=O)CCC(=O)Nc1nccs1)c1ccc(F)cc1)NCCc1ccccc1	-11.3%	-12.0%	-8.7%	u	-9.4%	u
CCOC(=O)C1=C(CN2CCSCC2)NC(=O)NC1c1cc(C)ccc1C (stereo not given)	1.2%	-10.9%	-24.5%	-1.4%	3.5%	11.7µM*
CCc1ccc(CN(C)C(=O)CCc2nc3ccccc3n(-c3ccc(OC)cc3)c2=O)cc1	u	u	u	13.1µM*	x	u
CCOC(=O)c1c(CN(CC)CC)n(-c2ccccc2)c2ccc(O)cc12	-19.9%	-6.4%	u	u	-0.6%	8.28µM*
Oc1ccc(-c2ccccc2)cc1CN1CCCCCC1	-9.5%	-14.7%	-14.9%	u	1.9%	0.657µM*
CCOC(=O)N1CCN(C(=O)c2ccc(Cn3c(=S)[nH]c4ccc(Br)cc4c3=O)cc2)CC1	u	-21.4%	i	3.7µM*	12.2%	11.7µM*
CCOCCCNC(=O)C1(O)c2cc(Br)ccc2NC(=O)N1c1cccc(OC)c1 (stereo not given)	8.0%	1.1%	-1.6%	-3.1%	9.1%	4.9%
Cc1c(C(=O)O)sc2nc(/C=C/c3ccccc3OC(F)F)[nH]c(=O)c12	1.2%	-6.1%	-2.3%	13.1µM*	-13.5%	-16.7%
COc1ccc(-n2c(O)c(/C=N/NS(=O)(=O)c3ccc(C)c([N+](=O)[O-])c3)c3ccccc3c2=O)cc1OC	1.1%	x	x	11.7µM*	5.9%	u
CCC(C)(C)C(=O)Nc1ncc(S(=O)(=O)c2ccc([N+](=O)[O-])cc2)s1	-21.5%	u	u	2.94µM*	7.3%	8.28µM*
Cc1ccccc1OCC(=O)Nc1ccccc1-c1ccccc1NC(=O)COc1ccccc1C	u	-12.7%	-18.4%	9.28µM*	-16.6%	8.28µM*
CCN(CC)S(=O)(=O)c1cc(NC(=O)Cn2cnc3ccccc3c2=O)ccc1C	11.2µM*	x	x	x	-1.7%	-19.0%
Cc1cc(C)cc(NC(=O)C2CCN(c3cnccn3)CC2)c1	-16.9%	x	x	-0.6%	x	-19.3%
O=C(NN=C1C2CC3CC1CC(Cl)(C3)C2)c1cccs1	31.3%	-12.2%	-4.5%	17.5%	x	194.5%
CC(C)Oc1ccc(C(=O)OCC(=O)NC(=O)NC2CCCC2)cc1	-13.8%	x	x	-22.9%	x	-28.0%
COc1ccc(-c2csc(NC(=O)c3ccc(OCC(=O)N4CCOCC4)c(OC)c3)n2)cc1	u	-19.0%	-18.5%	u	20.5%	-4.8%
COc1ccc(-n2c(O)c(C(C)=NCCc3c[nH]c4ccccc34)c(=O)[nH]c2=O)cc1	-6.4%	x	x	u	-2.2%	11.7µM*
COc1ccccc1CN1CCCCC1C(=O)O (stereo not given)	25.6%	-6.4%	-13.4%	11.6%	x	0.0%
CCCOc1cccc(-c2cc(C(=O)N/N=C/c3cccnc3)c3ccccc3n2)c1	-12.6%	-1.7%	i	u	29.3%	u
CC(C)CC1c2[nH]c3ccccc3c2CCN1C(=O)CCC(=O)N(C)C (stereo not given)	3.3%	-3.4%	-13.7%	6.57µM*	-5.3%	1.4%
NS(=O)(=O)c1ccc(N/N=C/c2cn(-c3ccccc3)nc2-c2ccccc2)c([N+](=O)[O-])c1	10µM*	x	x	u	-0.2%	4.15µM*
